Results filed as inconclusive are left out. A call without a number means that no potency is given here. Active and inactive are the calls of the source. Calls come from the whole dose curve; as a rule, active = well fitted cell-killing curve with a large enough effect in the repeat runs; inconclusive = weak or mixed curves, or effect the other way; inactive = flat fitted curve, though single readings scatter.
Assay: qHTS assay to identify small molecule antagonists of the retinoid acid receptor (RAR) signaling pathway - cell viability counter screen (AID 1159551); note: nearly all actives have a fitted effect of over 35% in size
Conditions: C3RL4 cells viability, ATP luminescence (CellTiter-Glo), 6 h; series mostly up to 92.4 µM
Excerpt: U.S. Tox21 Program National Center for Advancing Translational Sciences [NCATS] NIH Chemical Genomics Center [NCGC] U.S. Environmental Protection Agency [EPA] National Institutes of Environmental Health Sciences [NIEHS] National Toxicology Program [NTP] U.S. Food and Drug Administration [FDA] Tox21 Assay Overview: All-trans Retinoic acid (atRA) is the potent natural metabolite of retinol and plays an important role in normal embryonic development and maintenance of cellular phenotype in adult animals. atRA is the activating ligand for the retinoic acid receptors (RARs) which form heterodimers with retinoid X receptors (RXRs) on the retinoic acid response element (RARE). Through activation of the RAR/RXRs nuclear receptors, atRA regulates the transcription of a large number of protein-coding genes and regulatory RNAs. Intracellular levels of atRA are controlled by the retinol signaling pathway (RSP) that regulates the biosynthesis and catabolism of atRA to maintain physiological levels. Chemicals that interfere with the RSP can cause abnormal intracellular levels of atRA and therefore are potential developmental toxicants. To assess compounds for the potential adverse effect on embryonic development through interfering with retinol signaling, a cell-based RARE luciferase reporter gene assay was used. C3RL4 cell line (OARSA/CFSAN/FDA, Laurel, MD) was used to screen Tox21 10K compound library for identifying inhibitors of the RSP. Also cytotoxicity was assessed by determining the viability of cells based on the quantitation of ATP.
Tox21 Assay Protocol Summary: C3RL4 cells were seeded at 1,000/well in 4 uL of assay medium into white solid 1,536-well tissue culture plates (Greiner Bio-One North America Inc. Monroe, NC) using a Multidrop Combi (Thermo Scientific, Waltham, MA) dispenser. After incubation at 37 C and 5% CO2 for an overnight, 23 nL of compounds dissolved in DMSO, positive control or DMSO only were transferred by a Pintool station (Kalypsys, San Diego, CA). One ul of 1 uM (final concentration) of Retinol was added right after the compound addition by using a Flying Reagent Dispenser (FRD) (Aurora Discovery, San Diego, CA). After 6 hr incubation at 37 C and 5% CO2, 5 uL of CellTiter-Glo reagent (Promega Corporation, Madison, WI) was added to each assay plate using an FRD. Luminescence was quantified on a ViewLux plate reader (PerkinElmer, Waltham, MA) after 30 min incubation at room temperature.

SMILES	Potency
O=S(=O)(Cl)c1ccccc1	inactive
CCCC(=O)Cl	inactive
CCCCC(CC)COP(=O)(Oc1ccccc1)Oc1ccccc1 (stereo not given)	inactive
O=C(CBr)OCc1ccccc1	inactive
C=CC(=O)NCNC(=O)C=C	inactive
C=CCN1CC[C@]23c4c5ccc(O)c4O[C@H]2C(=O)CC[C@@]3(O)[C@H]1C5	inactive
COc1ccc(-c2ccccc2)cc1NNC(=O)OC(C)C	inactive
CCCCCC[N+](=O)[O-]	inactive
CCOS(C)(=O)=O	inactive
CC(=O)[C@H]1CC[C@H]2[C@@H]3CC[C@H]4C[C@](C)(O)CC[C@]4(C)[C@H]3CC[C@]12C	inactive
Clc1cccc2ccccc12	inactive
CCCCCCCCCC(=O)O[C@H]1CC[C@H]2[C@@H]3CCC4=CC(=O)CC[C@@H]4[C@H]3CC[C@]12C	inactive
CCOP(=O)(OCC)Oc1ccc([N+](=O)[O-])cc1	inactive
N#CCC#N	inactive
Nc1ccc([N+](=O)[O-])cc1[N+](=O)[O-]	inactive
N#CCc1ccccc1	inactive
CCCN(CC1CC1)c1c([N+](=O)[O-])cc(C(F)(F)F)cc1[N+](=O)[O-]	inactive
Cc1c(F)c(F)c(COC(=O)C2C(/C=C(\Cl)C(F)(F)F)C2(C)C)c(F)c1F (stereo not given)	inactive
O=C(NCc1cccnc1)Nc1ccc([N+](=O)[O-])cc1	inactive
Cc1ccccc1CCl	inactive

SMILES	Potency
Nc1nc(N)nc(N)n1	inactive
CCOP(=S)(OCC)SCSCC	inactive
CC(C)O.CC(C)O.OCCN(CCO)CCO.OCCN(CCO)CCO.[Ti]	inactive
Clc1ccc(C2(Cn3cncn3)CC(Br)CO2)c(Cl)c1 (stereo not given)	inactive
CC(Cl)Cl	inactive
CCOP(=O)(OCC)SCCSCC	inactive
C=CCC1([C@H](C)CCC)C(=O)NC(=O)NC1=O	inactive
O=C(CCl)c1ccc(Cl)cc1Cl	inactive
COP(=S)(Oc1cc(Cl)c(Br)cc1Cl)c1ccccc1 (stereo not given)	inactive
CN1C[C@H](CNC(=O)OCc2ccccc2)C[C@@H]2c3cccc4c3c(cn4C)C[C@H]21	inactive
NS(=O)(=O)C(F)(F)C(F)(F)C(F)(F)C(F)(F)C(F)(F)C(F)(F)C(F)(F)C(F)(F)F	inactive
ClCCCCBr	inactive
CC(C)N(CCC(C(N)=O)(c1ccccc1)c1ccccn1)C(C)C (stereo not given)	inactive
CCc1ccc(C(=O)NN(C(=O)c2cc(C)cc(C)c2)C(C)(C)C)cc1	inactive
CC(C)=CCOc1c2occc2cc2ccc(=O)oc12	inactive
O=C1C(Cl)C(CCl)CN1c1cccc(C(F)(F)F)c1 (stereo not given)	inactive
O=NN1CCCCCC1	inactive
O=C(O)c1ccccc1C(=O)Nc1cccc2ccccc12	inactive
CCC(Br)(CC)C(=O)NC(N)=O	inactive
CC1Sc2c(C(=O)O)c(=O)c3cc(F)c(N4CCNCC4)cc3n21 (stereo not given)	inactive
